The values that follow come from PubChem BioAssay (NCATS).

Each structure is given as a SMILES string. Where “and” joins values, the source holds several entries; their conditions need not be identical. Equal entries are not always repeated. Results filed as inconclusive are left out. Values without a mark were called inactive. Calls of active or inactive are those of the source. Unless noted, calls follow the shape of the dose curve; as a rule, active = well fitted curve in the direction sought with a large enough effect; inconclusive = small, poorly fitted or top-dose-only effect, or another doubt; inactive = no such curve, though single readings can be large; an effect the other way counts as inactive or inconclusive.

Chain of Luciferin 4-monooxygenase (Photinus pyralis) (P08659 whole entry, looked up): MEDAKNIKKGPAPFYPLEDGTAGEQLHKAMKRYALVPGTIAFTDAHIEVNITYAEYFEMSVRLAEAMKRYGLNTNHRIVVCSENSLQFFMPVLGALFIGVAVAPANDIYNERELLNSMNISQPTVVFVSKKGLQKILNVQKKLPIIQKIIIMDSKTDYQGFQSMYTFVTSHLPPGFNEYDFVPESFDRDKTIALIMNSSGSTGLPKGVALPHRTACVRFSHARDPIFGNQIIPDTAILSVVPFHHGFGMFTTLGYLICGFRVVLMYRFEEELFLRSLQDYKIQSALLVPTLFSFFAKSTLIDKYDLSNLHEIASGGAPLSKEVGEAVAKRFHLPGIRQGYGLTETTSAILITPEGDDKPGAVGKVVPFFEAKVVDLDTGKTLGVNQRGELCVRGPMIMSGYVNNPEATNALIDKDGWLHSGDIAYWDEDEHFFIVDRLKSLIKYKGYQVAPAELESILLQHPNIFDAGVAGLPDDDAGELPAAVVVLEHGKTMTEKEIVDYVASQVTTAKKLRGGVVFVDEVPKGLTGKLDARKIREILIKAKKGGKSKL

One test addresses Luciferin 4-monooxygenase (Photinus pyralis) (UniProt P08659). Kind of test: Biochemical firefly luciferase enzyme assay for NPC (AID 624030).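 Also: purified P. pyralis luciferase at 10 nM with luciferin and ATP substrate; 0% = DMSO and -100% = full luciferase inhibition by PTC124 control; nearly all actives have a fitted effect of over 70% in size.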 The conditions noted are these: purified P. pyralis luciferase, luminescence, 5 min; series mostly up to 58.6 µM; activity change, negative = inhibition: at the top concentration. The essentials: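 Counter-screen for direct inhibition of the luciferase enzyme by approved-drug library compounds, run at 10 nM enzyme in 50 mM Tris acetate (final). Luminescence was read within 5 min of enzyme-buffer addition and normalized to PTC124 versus DMSO (0%).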
For `O=c1[nH]c(=O)n(Cl)c(=O)n1Cl`, the “activity change, negative = inhibition” value is -0.873%.

Regarding `C[C@H]1CCC[C@H](O)CCCCCc2cc(O)cc(O)c2C(=O)O1`, the “activity change, negative = inhibition” value was -7.11%.

With `CC(C)(C)c1cc(O)ccc1O`, the “activity change, negative = inhibition” value was -6.07%.

Test system in a further test: not listed separately
Kind of test: S16 Schwann cell viability assay (CellTiter-Glo assay) (AID 624031). Also: nearly all actives have a fitted effect of over 70% in size. Also: potency is read from the fitted curve at half-maximal effect.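 As to activity change, negative = cytotoxicity: native untransfected S16 rat Schwann cells; plate controls were DMSO-treated cells for no effect and cell-free wells for full effect.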 Conditions: S16 rat Schwann cells viability, 24 h; series mostly up to 57.5 µM; activity change, negative = cytotoxicity: at the top concentration. The method in brief: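 Counter-screen for cytotoxicity: parental S16 rat Schwann cells lacking the PMP22 reporters, treated 24 h with compound, viability from cellular ATP by CellTiter-Glo luminescence, normalized to DMSO (0%) and no-cell wells.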
In general terms: Cellular ATP, detected with luciferase, serves as a proxy for viable cell number.
With `O=c1[nH]c(=O)n(Cl)c(=O)n1Cl`, the “activity change, negative = cytotoxicity” value is -24%.

For `C[CH2][Hg][S]c1ccccc1C(=O)O`, the Potency was 1280 nM (active).

As to `C[C@H]1CCC[C@H](O)CCCCCc2cc(O)cc(O)c2C(=O)O1`, the “activity change, negative = cytotoxicity” value is 14.8%.

Take `CC(C)(C)c1cc(O)ccc1O`: the “activity change, negative = cytotoxicity” value was 6.67%.

Test system in another test: not listed separately
The test can be described thus: S16 Schwann cell PMP22 intronic element firefly luciferase assay (AID 624032). Also: nearly all actives have a fitted effect of over 30% in size. Also: potency is read from the fitted curve at half-maximal effect.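 As to activity change, negative = inhibition: plate controls were DMSO for no effect and PTC124 positive control mean for full effect.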 Conditions: S16 rat Schwann cells, PMP22 element FLuc, 24 h; series mostly up to 57.5 µM; activity change, negative = inhibition: at the top concentration. The essentials: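 Rat S16 Schwann cells stably carrying a PMP22 intronic element-driven Fluc reporter were seeded overnight, then exposed to compounds for 24 h at 37 °C. Luminescence was normalized to PTC124 (positive control) and DMSO (0% activity).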
As for `O=c1[nH]c(=O)n(Cl)c(=O)n1Cl`, the “activity change, negative = inhibition” value was -10.9%.

As for `C[CH2][Hg][S]c1ccccc1C(=O)O`, the Potency is 721 nM (active).

Regarding `CC(C)(C)c1cc(O)ccc1O`, the Potency was 7.21 µM (active) and 28.7 µM (active).

Test system in another test: not listed separately
Kind of test: qHTS assay for small molecule activators of the p53 signaling pathway (AID 651743; active = well fitted activation curve with a large enough effect in the signal ratio, not every such curve was filed as active; the % refers to the signal ratio; also: % of control where 0% means no effect). The conditions noted are these: HCT-116 p53RE-bla, beta-lactamase FRET ratio, 16 h; activation: active compounds read high. The method in brief:
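p53RE-bla HCT-116 cells with a stably integrated beta-lactamase reporter under p53 response elements were plated, rested 5 hours at 37 C/5% CO2, then exposed to compounds in DMSO for 16 hours at 37 C. LiveBLAzer B/G FRET substrate was read after 2 hours at room temperature.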
Background: In qHTS, concentration-response curves come from the screen itself.
Regarding `C[C@H]1CCC[C@H](O)CCCCCc2cc(O)cc(O)c2C(=O)O1`, the activation was -0.975%.

Regarding `CC(C)(C)c1cc(O)ccc1O`, the activation is -3.68% and -3.53% and -5.7%.

`O=C1C[C@@H]2OCC=C3CN4CC[C@]56c7ccccc7N1[C@H]5[C@H]2[C@H]3C[C@H]46`: the activation is -1.99%.
